PubChem BioAssay AID720597 (Broad Institute, 2013)
Results with a measured potency or affinity are listed apart. Unmarked numbers belong to inactive results.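 How the source made its calls: active means fitted half-maximal dose no more than twice the top valid tested dose, for compounds that lower signal; inconclusive means fit invalid, or curve flat with activity between -70 and -30; inactive means potency past limit, curve flat within ±30, or signal increasing.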

What follows are molecules tested against NAD-dependent protein deacylase sirtuin-5, mitochondrial (Homo sapiens) (UniProt Q9NXA8) (assay: blockers of sirtuin-5 peptide desuccinylation – biochemical, fluorescence imaging, cherry-pick, set 6, dose response (AID 720597;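 further: lower AMC signal can also come from blocking the trypsin step; 0% = median of neutral control wells and -100% = median of positive control wells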)). Conditions: Purified SirT5, succinyl-peptide-AMC/trypsin fluorescence; series mostly up to 15 µM; activity change, negative = inhibition: at the top concentration.
NAD-dependent protein deacylase sirtuin-5, mitochondrial (Homo sapiens), sequence (Q9NXA8 whole entry, looked up): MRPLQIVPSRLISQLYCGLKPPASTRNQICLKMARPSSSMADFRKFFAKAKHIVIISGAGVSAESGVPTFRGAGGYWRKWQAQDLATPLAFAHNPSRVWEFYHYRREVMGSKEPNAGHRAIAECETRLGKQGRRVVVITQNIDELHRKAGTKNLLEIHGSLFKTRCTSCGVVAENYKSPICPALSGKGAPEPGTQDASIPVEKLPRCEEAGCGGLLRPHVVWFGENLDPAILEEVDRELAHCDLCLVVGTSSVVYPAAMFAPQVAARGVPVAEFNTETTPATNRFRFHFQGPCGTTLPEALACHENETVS
`OC[C@H]1[C@@H](c2ccc(-c3cccc(F)c3)cc2)[C@H]2CN(CCC(F)(F)F)CCCCN21` was tested, and the “activity change, negative = inhibition” value was 23%.
`C[C@H](CO)N1C[C@H](C)[C@@H](CN(C)S(=O)(=O)c2ccccc2F)Oc2cc(C#Cc3cccc(F)c3)ccc2S1(=O)=O` was tested, and the “activity change, negative = inhibition” value was 7.3%.
For `C[C@@H]1CN([C@H](C)CO)C(=O)Cc2cc(NC(=O)Nc3ccc(F)cc3)ccc2O[C@@H]1CN(C)Cc1ccc2c(c1)OCO2`, the “activity change, negative = inhibition” value was -8.82%.
`O=C(C[C@@H]1CC[C@@H](NS(=O)(=O)c2ccc(F)cc2)[C@@H](CO)O1)N1CCC(Cc2ccccc2)CC1` was tested, and the “activity change, negative = inhibition” value was -27.4%.
In the case of `C[C@@H]1CN([C@@H](C)CO)S(=O)(=O)c2ccc(C#CC(C)(C)O)cc2O[C@H]1CN(C)Cc1ccc(F)cc1`, the “activity change, negative = inhibition” value is reported as 9.62%.
With `C[C@@H](O)C#Cc1ccc2c(c1)O[C@H](CN(C)Cc1ccc(-c3ccccc3)cc1)[C@@H](C)CN([C@@H](C)CO)S2(=O)=O` the “activity change, negative = inhibition” value was -24.7%.
With `CN(C)C(=O)c1cccc(-c2ccc([C@H]3[C@H](CO)N4CCCCN(S(C)(=O)=O)C[C@@H]34)cc2)c1` the “activity change, negative = inhibition” value was -1.98%.
In the case of `C[C@@H]1CCCCO[C@H](CN(C)S(=O)(=O)c2ccc(Cl)cc2)[C@H](C)CN([C@@H](C)CO)C(=O)c2cc(N(C)C)ccc2O1`, the “activity change, negative = inhibition” value is reported as -28.7%.
For `COCCOC(=O)N1C(=O)[C@@]2(c3cc(C#CCCO)ccc31)[C@H](c1ccccc1OCCO)N1[C@H](c3ccccc3)[C@H](c3ccccc3)OC(=O)[C@H]1[C@@H]2C(=O)N1CCN(c2ncccn2)CC1`, the “activity change, negative = inhibition” value was -16.8%.
`C[C@H]1CN([C@@H](C)CO)S(=O)(=O)c2ccc(C#CC3CC3)cc2O[C@@H]1CN(C)Cc1ccccc1F` was tested, and the “activity change, negative = inhibition” value was -7.85% [at 16 µM].
With `CC(C)[C@@H](C)NC(=O)N(C)C[C@@H]1OCc2ccccc2-c2c(n(C)c3ccccc23)C(=O)N([C@@H](C)CO)C[C@@H]1C` the “activity change, negative = inhibition” value was -18.6%.
In the case of `C[C@H]1CCCCO[C@H](CN(C)Cc2ccc(C(F)(F)F)cc2)[C@@H](C)CN([C@@H](C)CO)C(=O)c2cc(NS(=O)(=O)c3ccccc3)ccc2O1`, the “activity change, negative = inhibition” value is reported as 0.872%.
With `C[C@H](CO)N1C[C@H](C)[C@H](CN(C)Cc2ccc(-c3ccccc3)cc2)Oc2ccc(NC(=O)CCCCCC(=O)Nc3ccccc3N)cc2C1=O` the “activity change, negative = inhibition” value was 28.7%.
For `C[C@H]1CN([C@@H](C)CO)C(=O)c2cc(NC(=O)Cc3ccccc3)ccc2O[C@@H]1CN(C)Cc1ccc(Oc2ccccc2)cc1`, the “activity change, negative = inhibition” value was -6.95%.
For `C[C@@H]1CN([C@H](C)CO)C(=O)c2cc(NS(=O)(=O)c3cccs3)ccc2O[C@@H](C)CCCCO[C@@H]1CN(C)Cc1ccc(C(F)(F)F)cc1`, the “activity change, negative = inhibition” value was -13%.
With `CO[C@@H]1CC[C@@H]2CCN(C)C(=O)[C@@H](C)[C@H](OC)CN(C)C(=O)c3cc(C#N)ccc3OC[C@@H]1O2` the “activity change, negative = inhibition” value was 13.5%.
`C[C@H]1CN([C@@H](C)CO)C(=O)c2cc(C#CCN(C)C)cnc2O[C@H]1CN(C)S(=O)(=O)c1ccccc1` was tested, and the “activity change, negative = inhibition” value was -12.4%.
In the case of `Cc1noc(C)c1S(=O)(=O)Nc1ccc2c(c1)CC(=O)N([C@H](C)CO)C[C@H](C)[C@@H](CN(C)Cc1ccc(C(=O)O)cc1)O2`, the “activity change, negative = inhibition” value is reported as -11.7%.
With `C[C@H](CO)N1C[C@H](C)[C@@H](CN(C)Cc2ccc(C(F)(F)F)cc2)Oc2ccc(NS(=O)(=O)c3ccc(F)cc3)cc2CC1=O` the “activity change, negative = inhibition” value was -8.64%.
`CCOc1ccc(C)cc1S(=O)(=O)n1ccnc1C` was tested, and the “activity change, negative = inhibition” value was -12.4%.
With `C[C@@H]1CN([C@H](C)CO)C(=O)c2c(c3ccccc3n2C)-c2ccccc2CO[C@H]1CN(C)S(=O)(=O)c1ccc([N+](=O)[O-])cc1` the “activity change, negative = inhibition” value was 21.9%.
For `O=C(C[C@@H]1CC[C@@H](NC(=O)Nc2cccc(F)c2)[C@H](CO)O1)NCC1CC1`, the “activity change, negative = inhibition” value was 1.72%.
With `O=C(NCC[C@H]1CC[C@@H](NC(=O)C2CC2)[C@H](CO)O1)c1cc(Cl)cc(Cl)c1` the “activity change, negative = inhibition” value was -4.46%.
In the case of `COc1ccc(S(=O)(=O)N(C)C[C@H]2Oc3cc(C#CC4CC4)ccc3S(=O)(=O)N([C@@H](C)CO)C[C@@H]2C)cc1`, the “activity change, negative = inhibition” value is reported as 11.5%.
`COc1ccc(-c2cnc3c(c2)C(=O)N([C@@H](C)CO)C[C@H](C)[C@@H](CN(C)Cc2ccc(C(=O)O)cc2)O3)cc1` was tested, and the “activity change, negative = inhibition” value was -18.3%.
In the case of `COc1ccc(S(=O)(=O)Nc2ccc3c(c2)C(=O)N([C@@H](C)CO)C[C@@H](C)[C@@H](CN(C)Cc2ccc(C(F)(F)F)cc2)OCCCC[C@H](C)O3)cc1`, the “activity change, negative = inhibition” value is reported as -25.7%.
For `COc1ccc(C#Cc2ccc([C@@H]3[C@@H](CO)N4C(=O)CN(C(=O)c5cccnc5)C[C@H]34)cc2)cc1`, the “activity change, negative = inhibition” value was -11.8%.
With `C[C@@H]1CN([C@@H](C)CO)S(=O)(=O)c2ccc(C#Cc3cccc(F)c3)cc2O[C@H]1CN(C)S(=O)(=O)c1ccccc1F` the “activity change, negative = inhibition” value was 32.6%.
